Reference: article PMC7862700, “An all-to-all approach to the identification of sequence-specific readers for epigenetic DNA modifications on cytosine”

Assays:
Test in all cases: DAPPL (digital affinity profiling via proximity ligation, sequencing); 10 mM Tris-HCl pH 7.5, 50 mM NaCl, 1 mM DTT, 4% glycerol, room temperature, 30 min; GST-TFs on glutathione beads, 16-mer random dsDNA library, 0.1% formaldehyde crosslink after washing; high values mean tight binding
Conditions in all cases: protein: recombinant; tags: N-terminal GST; dsDNA, one strand shown
ELK4 = biological target: T1, ELK4 (Homo sapiens, UniProt P28324-2 1-405)
T1 sequence: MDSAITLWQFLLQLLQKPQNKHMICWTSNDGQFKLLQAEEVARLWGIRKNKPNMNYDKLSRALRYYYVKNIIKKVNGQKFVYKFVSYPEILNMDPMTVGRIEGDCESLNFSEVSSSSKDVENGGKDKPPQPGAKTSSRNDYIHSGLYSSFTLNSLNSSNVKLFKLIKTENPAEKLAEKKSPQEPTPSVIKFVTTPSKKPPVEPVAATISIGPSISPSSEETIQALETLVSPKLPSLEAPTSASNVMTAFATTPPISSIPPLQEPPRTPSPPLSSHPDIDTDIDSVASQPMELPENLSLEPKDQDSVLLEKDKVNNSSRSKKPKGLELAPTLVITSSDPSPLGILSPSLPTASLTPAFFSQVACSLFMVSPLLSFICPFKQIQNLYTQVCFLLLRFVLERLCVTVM
Outline: (§1)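 Human transcription factors fused to GST were expressed in yeast, captured on glutathione beads, given DNA barcodes and pooled with a GST-only negative control. Pools were incubated with 200 nmole of a 16-mer random double-stranded DNA library in Tris/NaCl/DTT/glycerol buffer at room temperature for 30 min. They were then washed, crosslinked with 0.1% formaldehyde, proximity-ligated (BsaI/T4 ligase, 1 h, 37 °C), PCR-amplified and sequenced on an Illumina NextSeq500. Binding signal is each 6-mer's read frequency for a factor divided by its frequency for the GST control.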

ETV2 = biological target: T2, ETV2 (Homo sapiens, UniProt O00321 1-342)
T2 sequence: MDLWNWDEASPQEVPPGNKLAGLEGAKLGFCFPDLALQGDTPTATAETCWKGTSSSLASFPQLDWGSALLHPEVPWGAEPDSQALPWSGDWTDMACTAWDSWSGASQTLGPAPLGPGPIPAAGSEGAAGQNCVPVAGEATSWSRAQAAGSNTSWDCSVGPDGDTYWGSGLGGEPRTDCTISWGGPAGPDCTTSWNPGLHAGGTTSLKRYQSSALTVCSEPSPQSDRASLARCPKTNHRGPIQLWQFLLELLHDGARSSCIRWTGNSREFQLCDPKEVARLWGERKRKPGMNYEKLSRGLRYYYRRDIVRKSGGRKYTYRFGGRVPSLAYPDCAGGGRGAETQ
Outline: as §1

ELF3 = biological target: T3, ELF3 (Homo sapiens, UniProt P78545 1-371)
T3 sequence: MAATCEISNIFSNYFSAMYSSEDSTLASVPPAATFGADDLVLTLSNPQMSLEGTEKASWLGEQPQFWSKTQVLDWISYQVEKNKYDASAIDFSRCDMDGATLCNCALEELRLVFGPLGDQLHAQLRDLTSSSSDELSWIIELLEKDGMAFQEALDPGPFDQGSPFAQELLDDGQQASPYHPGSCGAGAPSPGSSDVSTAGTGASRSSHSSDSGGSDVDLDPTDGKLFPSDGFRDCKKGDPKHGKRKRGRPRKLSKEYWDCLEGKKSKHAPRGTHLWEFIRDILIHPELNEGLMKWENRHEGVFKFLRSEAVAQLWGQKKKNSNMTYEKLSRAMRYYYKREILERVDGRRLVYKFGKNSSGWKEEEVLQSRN
Outline: as §1

ETV1 = ETV1 (Homo sapiens, UniProt P50549 1-477)
ETV1, sequence (P50549 whole entry): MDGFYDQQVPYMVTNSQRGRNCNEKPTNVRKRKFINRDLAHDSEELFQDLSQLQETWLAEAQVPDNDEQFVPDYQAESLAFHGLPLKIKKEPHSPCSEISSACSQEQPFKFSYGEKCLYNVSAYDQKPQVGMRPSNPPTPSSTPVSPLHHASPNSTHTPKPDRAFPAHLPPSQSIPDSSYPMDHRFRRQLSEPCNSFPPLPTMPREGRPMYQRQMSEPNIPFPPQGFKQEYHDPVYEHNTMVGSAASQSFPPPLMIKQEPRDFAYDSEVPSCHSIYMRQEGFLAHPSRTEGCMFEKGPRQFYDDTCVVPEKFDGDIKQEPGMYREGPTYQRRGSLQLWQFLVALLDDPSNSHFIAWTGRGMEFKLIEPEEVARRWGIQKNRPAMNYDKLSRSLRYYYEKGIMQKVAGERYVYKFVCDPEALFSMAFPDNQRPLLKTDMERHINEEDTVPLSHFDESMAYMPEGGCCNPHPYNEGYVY
Outline: as §1

ERF = biological target: T4, ERF (Homo sapiens, UniProt P50548 1-548)
T4 sequence: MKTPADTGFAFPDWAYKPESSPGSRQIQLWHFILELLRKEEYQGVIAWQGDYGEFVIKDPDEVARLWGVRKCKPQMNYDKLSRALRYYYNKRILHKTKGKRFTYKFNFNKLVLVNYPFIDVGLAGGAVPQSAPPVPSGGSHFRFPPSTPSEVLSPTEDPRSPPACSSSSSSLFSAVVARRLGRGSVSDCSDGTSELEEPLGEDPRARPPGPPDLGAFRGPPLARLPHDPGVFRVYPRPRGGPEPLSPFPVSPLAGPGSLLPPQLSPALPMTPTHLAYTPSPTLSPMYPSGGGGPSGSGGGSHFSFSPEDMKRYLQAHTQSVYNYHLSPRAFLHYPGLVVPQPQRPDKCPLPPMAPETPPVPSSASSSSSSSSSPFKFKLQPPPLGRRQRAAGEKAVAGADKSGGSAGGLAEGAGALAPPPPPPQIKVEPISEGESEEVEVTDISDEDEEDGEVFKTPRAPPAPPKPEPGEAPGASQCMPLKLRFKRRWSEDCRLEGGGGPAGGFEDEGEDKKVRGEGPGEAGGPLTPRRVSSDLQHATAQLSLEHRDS
Outline: as §1

ETV3L = biological target: T5, ETV3L (Homo sapiens, UniProt Q6ZN32 1-361)
T5 sequence: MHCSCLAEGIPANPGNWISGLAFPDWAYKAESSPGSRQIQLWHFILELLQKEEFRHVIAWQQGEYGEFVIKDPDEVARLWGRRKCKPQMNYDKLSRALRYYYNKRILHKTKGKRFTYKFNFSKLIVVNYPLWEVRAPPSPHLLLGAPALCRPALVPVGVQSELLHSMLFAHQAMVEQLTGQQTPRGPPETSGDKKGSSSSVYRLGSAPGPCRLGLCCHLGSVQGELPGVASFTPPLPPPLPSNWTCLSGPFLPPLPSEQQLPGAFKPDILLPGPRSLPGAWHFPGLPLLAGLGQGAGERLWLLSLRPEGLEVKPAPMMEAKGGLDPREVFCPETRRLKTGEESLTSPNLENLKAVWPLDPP
Outline: as §1

ETS2 = biological target: T6, ETS2 (Homo sapiens, UniProt P15036 1-469)
T6 sequence: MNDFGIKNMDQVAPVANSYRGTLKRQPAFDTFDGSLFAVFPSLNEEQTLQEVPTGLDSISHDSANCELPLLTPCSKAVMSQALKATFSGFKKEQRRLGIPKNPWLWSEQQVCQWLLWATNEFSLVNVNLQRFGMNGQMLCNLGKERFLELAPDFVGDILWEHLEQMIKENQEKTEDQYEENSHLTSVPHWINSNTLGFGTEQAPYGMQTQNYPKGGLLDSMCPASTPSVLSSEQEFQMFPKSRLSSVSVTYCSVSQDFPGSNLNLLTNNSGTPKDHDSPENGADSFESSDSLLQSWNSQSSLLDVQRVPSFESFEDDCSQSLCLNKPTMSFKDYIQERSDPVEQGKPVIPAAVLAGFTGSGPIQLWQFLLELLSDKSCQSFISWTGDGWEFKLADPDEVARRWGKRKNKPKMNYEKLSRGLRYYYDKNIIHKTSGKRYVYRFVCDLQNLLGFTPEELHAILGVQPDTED
Outline: as §1

ETV7 = biological target: T7, ETV7 (Homo sapiens, UniProt Q9Y603 1-341)
T7 sequence: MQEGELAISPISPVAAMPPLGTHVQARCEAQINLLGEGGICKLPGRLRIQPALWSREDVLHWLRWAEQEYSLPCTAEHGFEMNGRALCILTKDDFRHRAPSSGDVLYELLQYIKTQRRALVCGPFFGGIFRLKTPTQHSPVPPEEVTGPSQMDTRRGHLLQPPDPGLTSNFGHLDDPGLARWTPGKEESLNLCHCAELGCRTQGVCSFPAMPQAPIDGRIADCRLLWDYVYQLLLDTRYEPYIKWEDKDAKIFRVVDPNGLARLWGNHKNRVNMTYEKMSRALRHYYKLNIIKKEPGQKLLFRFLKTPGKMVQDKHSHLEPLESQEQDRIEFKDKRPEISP
Outline: as §1

ETV3 = biological target: T8, ETV3 (Homo sapiens, UniProt P41162-2 1-143)
T8 sequence: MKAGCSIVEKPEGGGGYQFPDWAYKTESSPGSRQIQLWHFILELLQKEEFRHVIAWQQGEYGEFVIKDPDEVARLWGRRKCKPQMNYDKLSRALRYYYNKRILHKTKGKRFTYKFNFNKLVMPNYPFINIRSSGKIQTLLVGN
Outline: as §1

ETV6 = ETV6 (Homo sapiens, UniProt P41212 1-452)
ETV6, sequence (P41212 whole entry): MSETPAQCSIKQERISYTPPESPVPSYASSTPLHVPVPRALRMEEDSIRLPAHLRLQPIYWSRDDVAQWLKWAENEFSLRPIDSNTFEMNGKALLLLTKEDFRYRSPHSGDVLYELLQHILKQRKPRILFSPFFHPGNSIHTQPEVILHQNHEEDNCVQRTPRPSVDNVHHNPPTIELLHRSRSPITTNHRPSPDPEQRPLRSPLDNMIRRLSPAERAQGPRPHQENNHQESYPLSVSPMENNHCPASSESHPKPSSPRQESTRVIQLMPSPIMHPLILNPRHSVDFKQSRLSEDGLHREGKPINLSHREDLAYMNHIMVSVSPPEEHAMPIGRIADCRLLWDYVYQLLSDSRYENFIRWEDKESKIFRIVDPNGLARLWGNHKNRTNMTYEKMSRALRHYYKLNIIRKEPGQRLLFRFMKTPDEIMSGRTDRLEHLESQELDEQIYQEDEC
Outline: as §1

Sequence: ATAAGA
- binding signal (ELK4): 1.11 fold enrichment (6-mer frequency, TF over GST control)
- binding signal (ETV2): 1.03 fold enrichment (6-mer frequency, TF over GST control)
- binding signal (ELF3): 1.04 fold enrichment (6-mer frequency, TF over GST control)
- binding signal (ETV1): 1.1 fold enrichment (6-mer frequency, TF over GST control)
- binding signal (ERF): 1.14 fold enrichment (6-mer frequency, TF over GST control)
- binding signal (ETV3L): 1.05 fold enrichment (6-mer frequency, TF over GST control)
- binding signal (ETS2): 1.09 fold enrichment (6-mer frequency, TF over GST control)
- binding signal (ETV7): 1.04 fold enrichment (6-mer frequency, TF over GST control)
- binding signal (ETV3): 1.07 fold enrichment (6-mer frequency, TF over GST control)
- binding signal (ETV6): 1.07 fold enrichment (6-mer frequency, TF over GST control)
